Structures can show the parent of a compound that is named as a salt. ± gives the standard deviation of the averaged measurements.
Key:
[1] = test system: Saccharomyces cerevisiae BY4741 SeMeCo community; assay: mean cell size (pixel area) (pixels); higher = larger cells; settings: 10 µM; 24 h; SM minimal medium
Procedure, shortened: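 A fluorescent Saccharomyces cerevisiae BY4741 community carrying four plasmids was used, with each plasmid complementing one auxotrophy and bearing a fluorescent marker. An overnight preculture at OD600 = 1.0 was diluted to OD600 = 0.3, and 70 µl went into 384-well plates acoustically predosed with drug (final 10 µM) in SM medium for 24 h. After paraformaldehyde fixation, cells were imaged by automated confocal microscopy and analysed in Harmony, giving the mean cell pixel area per well. Each value is the average of 3 replicates. Same SeMeCo high-content imaging drug screen: Selleck FDA-approved drugs at 10 µM, 24 h in SM medium, 384-well plates, 3 replicates.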

[2] = test system: Saccharomyces cerevisiae BY4741 SeMeCo community; assay: z-score of prototroph abundance vs DMSO median; higher = larger share of this subpopulation than in DMSO controls; settings: 10 µM; 24 h; SM minimal medium; subpopulation (auxotrophy): Prototroph
Procedure, shortened: (§1)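 Cells of a Saccharomyces cerevisiae BY4741 community, carrying four plasmids that each restored one auxotrophy and encoded a distinct fluorescent protein, were pre-grown overnight to OD600 1.0 and diluted to 0.3. A 70 µl volume was added to 384-well plates acoustically predosed with library drugs (10 µM final) and grown 24 h in minimal SM medium. After paraformaldehyde fixation, automated confocal microscopy was used, with single-auxotroph fluorescent strains for thresholds and autofluorescence correction. The abundance of each subpopulation was scored as a z-score against the vehicle-well median.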

[3] = test system: Saccharomyces cerevisiae BY4741 SeMeCo community; assay: z-score of subpopulation abundance vs DMSO median, subpopulation auxotrophic for M; higher = larger share of this subpopulation than in DMSO controls; settings: 10 µM; 24 h; SM minimal medium; subpopulation (auxotrophy): M
Procedure, shortened: as §1

[4] = test system: Saccharomyces cerevisiae BY4741 SeMeCo community; assay: z-score of subpopulation abundance vs DMSO median, subpopulation auxotrophic for L; higher = larger share of this subpopulation than in DMSO controls; settings: 10 µM; 24 h; SM minimal medium; subpopulation (auxotrophy): L
Procedure, shortened: as §1

[5] = test system: Saccharomyces cerevisiae BY4741 SeMeCo community; assay: z-score of subpopulation abundance vs DMSO median, subpopulation auxotrophic for U; higher = larger share of this subpopulation than in DMSO controls; settings: 10 µM; 24 h; SM minimal medium; subpopulation (auxotrophy): U
Procedure, shortened: as §1

[6] = test system: Saccharomyces cerevisiae BY4741 SeMeCo community; assay: z-score of subpopulation abundance vs DMSO median, subpopulation auxotrophic for H; higher = larger share of this subpopulation than in DMSO controls; settings: 10 µM; 24 h; SM minimal medium; subpopulation (auxotrophy): H
Procedure, shortened: as §1

[7] = test system: Saccharomyces cerevisiae BY4741 SeMeCo community; assay: z-score of subpopulation abundance vs DMSO median, subpopulation auxotrophic for LU; higher = larger share of this subpopulation than in DMSO controls; settings: 10 µM; 24 h; SM minimal medium; subpopulation (auxotrophy): LU
Procedure, shortened: as §1

[8] = test system: Saccharomyces cerevisiae BY4741 SeMeCo community; assay: z-score of subpopulation abundance vs DMSO median, subpopulation auxotrophic for LM; higher = larger share of this subpopulation than in DMSO controls; settings: 10 µM; 24 h; SM minimal medium; subpopulation (auxotrophy): LM
Procedure, shortened: as §1

[9] = test system: Saccharomyces cerevisiae BY4741 SeMeCo community; assay: z-score of subpopulation abundance vs DMSO median, subpopulation auxotrophic for HU; higher = larger share of this subpopulation than in DMSO controls; settings: 10 µM; 24 h; SM minimal medium; subpopulation (auxotrophy): HU
Procedure, shortened: as §1

[10] = test system: Saccharomyces cerevisiae BY4741 SeMeCo community; assay: z-score of subpopulation abundance vs DMSO median, subpopulation auxotrophic for UM; higher = larger share of this subpopulation than in DMSO controls; settings: 10 µM; 24 h; SM minimal medium; subpopulation (auxotrophy): UM
Procedure, shortened: as §1

[11] = test system: Saccharomyces cerevisiae BY4741 SeMeCo community; assay: z-score of subpopulation abundance vs DMSO median, subpopulation auxotrophic for HL; higher = larger share of this subpopulation than in DMSO controls; settings: 10 µM; 24 h; SM minimal medium; subpopulation (auxotrophy): HL
Procedure, shortened: as §1

[12] = test system: Saccharomyces cerevisiae BY4741 SeMeCo community; assay: z-score of subpopulation abundance vs DMSO median, subpopulation auxotrophic for HLU; higher = larger share of this subpopulation than in DMSO controls; settings: 10 µM; 24 h; SM minimal medium; subpopulation (auxotrophy): HLU
Procedure, shortened: as §1

[13] = test system: Saccharomyces cerevisiae BY4741 SeMeCo community; assay: z-score of subpopulation abundance vs DMSO median, subpopulation auxotrophic for HLM; higher = larger share of this subpopulation than in DMSO controls; settings: 10 µM; 24 h; SM minimal medium; subpopulation (auxotrophy): HLM
Procedure, shortened: as §1

[14] = test system: Saccharomyces cerevisiae BY4741 SeMeCo community; assay: z-score of subpopulation abundance vs DMSO median, subpopulation auxotrophic for HUM; higher = larger share of this subpopulation than in DMSO controls; settings: 10 µM; 24 h; SM minimal medium; subpopulation (auxotrophy): HUM
Procedure, shortened: as §1

[15] = test system: Saccharomyces cerevisiae BY4741 SeMeCo community; assay: z-score of subpopulation abundance vs DMSO median, subpopulation auxotrophic for LUM; higher = larger share of this subpopulation than in DMSO controls; settings: 10 µM; 24 h; SM minimal medium; subpopulation (auxotrophy): LUM
Procedure, shortened: as §1

[16] = test system: Saccharomyces cerevisiae BY4741 SeMeCo community; assay: z-score of subpopulation abundance vs DMSO median, subpopulation auxotrophic for HLUM; higher = larger share of this subpopulation than in DMSO controls; settings: 10 µM; 24 h; SM minimal medium; subpopulation (auxotrophy): HLUM
Procedure, shortened: as §1

[17] = test system: Saccharomyces cerevisiae BY4741 SeMeCo community; assay: z-score of subpopulation abundance vs DMSO median, subpopulation auxotrophic for HM; higher = larger share of this subpopulation than in DMSO controls; settings: 10 µM; 24 h; SM minimal medium; subpopulation (auxotrophy): HM
Procedure, shortened: as §1

SMILES	mean cell size [1]	z-score of prototroph abundance [2]	z-score of subpopulation abundance [3]	z-score of subpopulation abundance [4]	z-score of subpopulation abundance [5]	z-score of subpopulation abundance [6]	z-score of subpopulation abundance [7]	z-score of subpopulation abundance [8]	z-score of subpopulation abundance [9]	z-score of subpopulation abundance [10]	z-score of subpopulation abundance [11]	z-score of subpopulation abundance [12]	z-score of subpopulation abundance [13]	z-score of subpopulation abundance [14]	z-score of subpopulation abundance [15]	z-score of subpopulation abundance [16]	z-score of subpopulation abundance [17]
O=C(O)C[C@H](O)C[C@H](O)/C=C/c1c(C2CC2)nc2ccccc2c1-c1ccc(F)cc1 [Pitavastatin Calcium]	12 ± 0.2	-2.8	1	0.86	0.68	1.86	1.45	-0.2	2.66	1.84	1.83	1.38	2.39	3.37	1.38	1.55	–
C=CCN1CCCC1CNC(=O)c1cc2nn[nH]c2cc1OC (configuration not stated) [Alizapride HCl]	12.3 ± 0.14	-0.2	-0.5	0.16	0.74	–	0.9	-0.39	0.88	0.58	-0.36	0.1	-0.44	0	–	0.23	–
CCOc1cc(N)c([N+](=O)[O-])cc1C(=O)NC1CCN(CC2CC=CCC2)CC1 (configuration not stated) [Cinitapride Hydrogen Tartrate]	12.3 ± 0.2	–	0.87	-0.2	1.07	-0.46	0.88	0.4	0.74	1.35	-0.01	0.47	-0.29	1.26	0.94	0.5	–
CCC[C@@H]1C[C@@H](C(=O)N[C@@H]([C@H]2O[C@H](SC)[C@H](O)[C@@H](O)[C@H]2O)[C@@H](C)O)N(C)C1 [Lincomycin Hydrochloride Monohydrate]	12.3 ± 0.19	-0.67	0.19	-0.22	0.86	-0.54	0.94	-0.56	–	0.42	-0.46	0.91	-0.3	-0.11	0.4	–	-0.07
C#CCN[C@@H]1CCc2ccccc21 [Rasagiline]	12.26 ± 0.11	0.01	-0.39	-0.1	0.2	–	0.78	-0.61	0	0.58	-0.5	-0.13	-0.17	-0.36	–	0.12	–
O=C(Nc1c(Cl)cncc1Cl)c1ccc(OC(F)F)c(OCC2CC2)c1 [Roflumilast]	12.4 ± 0.14	0.36	0.29	-0.2	0.07	-0.65	0.34	-0.1	0.22	0.24	-0.5	-0.37	-0.77	-0.17	-0.56	-0.84	–
O=C(NCCO[N+](=O)[O-])c1cccnc1 [Nicorandil]	12.4 ± 0.13	0.69	-0.48	0.07	-0.31	-0.28	0.21	-0.01	-0.39	-0.61	–	0.08	-0.83	-0.48	-0.44	–	–
Cc1nc(NC(=O)N2CCC[C@H]2C(N)=O)sc1-c1ccnc(C(C)(C)C(F)(F)F)c1 [Alpelisib (BYL719)]	12.6 ± 0.23	-0.14	-0.14	-1.04	0.93	–	0.28	–	0.49	0.25	-0.35	-0.75	-0.12	0.48	–	-0.78	0.31
CCCCCCCCCCCCCCCCOP(=O)([O-])OCC[N+](C)(C)C [Miltefosine]	7.76 ± 0.26	-22.6	-7.93	-5.76	-5.15	-10.2	7.16	–	1.54	31.2	3.75	0.88	15.6	142	20.4	161	0.26
NC1CCN(c2nc3c(cc2F)c(=O)c(C(=O)O)cn3-c2ccc(F)cc2F)C1 (configuration not stated) [Tosufloxacin p-Toluenesulfonate Hydrate]	12.3 ± 0.29	0.74	-0.77	-0.11	-0.39	0.41	-0.88	–	–	-0.74	-0.52	0.67	-0.56	-0.83	-0.71	-0.36	-0.46
CC[C@H]1OC(=O)[C@H](C)[C@@H](O[C@H]2C[C@@](C)(OC)[C@@H](O)[C@H](C)O2)[C@H](C)[C@@H](O[C@@H]2O[C@H](C)C[C@H](N(C)C)[C@H]2O)[C@](C)(O)C[C@@H](C)CN(C)[C@H](C)[C@@H](O)[C@]1(C)O [Azithromycin]	12.5 ± 0.14	-0.03	-0.81	0.82	-0.41	-0.15	0.14	–	0.02	-0.55	-0.27	-0.06	0.46	0.11	0.31	–	–
CCCCCCCCCCCC(=O)O [Lauric Acid]	12.2 ± 0.16	0.84	-1.03	-0.6	–	-1.48	-0.2	–	–	–	-1.05	-0.82	-1.21	-0.04	-0.68	-0.48	-0.82
O=c1ccc2cc(O)c(O)cc2o1 [Esculetin]	12.7 ± 0.16	2.22	5.32	1.75	-7.81	3.92	-7.32	–	-7.17	-8.53	–	-3.44	1.67	-4.69	-3.61	-0.38	3.75
CS(=O)(=O)c1ccc([C@@H](O)[C@@H](CO)NC(=O)C(Cl)Cl)cc1 [Thiamphenicol]	12.41 ± 0.061	0.25	-0.68	0.13	0.59	-0.3	0.67	–	0.15	0.81	-0.52	-0.36	-0.85	-0.08	-0.6	-0.23	-0.5

Reference: the supplement of paper PMC8975748
